The text below walks through data of PubChem BioAssay AID1347415 (National Center for Advancing Translational Sciences (NCATS), 2020).

SMILES strings stand for the structures. Results filed as inconclusive are left out. The source made the active and inactive calls. Calls come from the whole dose curve; as a rule, active = well fitted inhibition curve with a large enough effect; inconclusive = small, poorly fitted or top-dose-only effect; inactive = no such curve, though single readings can be large or run the other way.

The test is described as follows: qHTS to identify inhibitors of the type 1 interferon - major histocompatibility complex class I in skeletal muscle: tertiary screen by RT-qPCR. The following applies: C25cl48 human myoblasts, IFN-beta, HLA-B RT-qPCR, 24 h; series mostly up to 49.8 µM. An excerpt: Assay Submitter (PI): Travis B. Kinder Ph.D. & James Inglese Ph.D. Assay Development and Screening Technology Laboratory (ADST) National Center for Advancing Translational Sciences (NCATS), Rockville, MD National Institute of Health (NIH), Bethesda, Maryland Idiopathic inflammatory myopathies, collectively referred to as myositis, are a group of rare autoimmune diseases characterized by skeletal muscle inflammation, weakness, and usually accompanied by systemic pathologies of the skin, lungs, or vasculature. Current immunosuppressive therapies and glucocorticoids are often not curative and are accompanied by harsh side effects, especially in children with juvenile myositis. We initiated a drug repurposing and development program to identify more targeted, less toxic therapeutics to treat myositis. Although its cause is not known, muscle from a subset of patients have an abundance of the inflammatory type 1 interferon (IFN) and a down-stream product major histocompatibility complex class I (MHC class I), which are both thought to contribute to damage and weakness. We conducted quantitative high throughput screening (qHTS) on 6,576 compounds (4,679 unique) through a series of cell-based assays to identify those that inhibit the IFN-stimulated expression of MHC class I in muscle precursor cells (myoblasts). The compound identification and evaluation strategy utilized a primary screen with reporter-tagged MHC class I in genome-engineered myoblasts, ATP content counter screen for viability, HLA-ABC immunofluorescence secondary screen, and HLA-B RT-qPCR tertiary screen. To determine if active compounds identified by qHTS in HLA-B HiBit reporter cells, and confirmed by HLA-ABC immunofluorescence, can inhibit the transcription of HLA-B mRNA, compounds were assayed by RT-qPCR. Briefly, 62 compounds identified from primary, counter, and secondary screening as inhibitory with minimal cytotoxicity were dispensed into 384-well plates using acoustic dispensing in a 6-point, 1:7 titration with a high final concentration of 10 uM. Normal immortalized human myoblasts C25cl48 were added to the plate with 4.0 ng/ml human IFN-beta for 24 hours, and cells were harvested and assayed by the Cells-to-Ct kit with TaqMan assays (Thermo Fisher).
PROTOCOL TABLE (as described by Inglese et al., 2007) SEQUENCE No. (e.g., 1, 2, 3, etc.); […] (e.g., Cells, Incubation, Reagent, etc.); VALUE; DESCRIPTION 0; Compounds; 150 nl; Follow-up compounds dispensed at 150 nl/well with Labcyte Echo 655 acoustic dispenser into one Corning white/clear bottom, high base TC 384-well plates (3765) 1a; Cells; 30 uL; Using a p200 manual pipette, seed 780 cells/well into 1 plate in 30 ul/well of iHSKM growth medium without dexamethasone into columns wells A1-A6. […]
In general terms: Quantitative high-throughput screening tests each substance at several concentrations.
As for `C=C1C(=O)O[C@@H]2[C@H]3O[C@]3(C)CCC=C(C)CC[C@@H]12`, the Potency was 16400 nM (active).

Take `Cc1[nH]c2ccccc2c1CCNCc1ccc(/C=C/C(=O)NO)cc1`: the Potency is 29.2 nM (active).

As for `Cc1cc(Nc2nc(N[C@@H](C)c3ncc(F)cn3)ncc2Cl)n[nH]1`, the Potency is 4130 nM (active).

Turning to `CC(=O)c1cnc2ccc(-c3cc(Cl)c(O)c(Cl)c3)nc2c1NC1CCC(CN(C)C)CC1` (configuration not stated), the Potency is 116 nM (active).

For the compound `O=C(/C=C/c1ccc(CN(CCO)CCc2c[nH]c3ccccc23)cc1)NO`, the Potency is 116 nM (active).

As to `C[C@@]12O[C@@H](C[C@]1(O)CO)n1c3ccccc3c3c4c(c5c6ccccc6n2c5c31)CNC4=O`, the Potency was 2600 nM (active).

As to `CS[C@H]1SC[C@@H]2C(=O)N(C)[C@H](C(C)C)C(=O)OC[C@H](NC(=O)c3cnc4ccccc4n3)C(=O)N[C@H](C)C(=O)N(C)[C@H]1C(=O)N(C)[C@H](C(C)C)C(=O)OC[C@H](NC(=O)c1cnc3ccccc3n1)C(=O)N[C@H](C)C(=O)N2C`, the Potency entry is “inactive”.

In the case of `Cc1ccc(-c2ncn(-c3ccc(Nc4nccc(-c5cccc(N6CCOCC6)c5)n4)cc3)n2)cn1`, the Potency was 1460 nM (active).

On to `Cc1ncsc1-c1ccc([C@H](C)NC(=O)[C@@H]2C[C@@H](O)CN2C(=O)[C@@H](NC(=O)COCCCOCCNC(=O)C[C@@H]2N=C(c3ccc(Cl)cc3)c3c(sc(C)c3C)-n3c(C)nnc32)C(C)(C)C)cc1`, for which the Potency result is “inactive”.

On to `NC(=O)Nc1sc(-c2ccc(F)cc2)cc1C(N)=O`, for which the Potency is 10400 nM (active).

Turning to `CCN(CC)Cc1ccc2cc(COC(=O)Nc3ccc(C(=O)NO)cc3)ccc2c1`, the Potency is 4130 nM (active).

For `COc1ccc(-c2nc(N3CCOCC3)c3sc(CN(C)c4ncc(C(=O)NO)cn4)cc3n2)cn1`, the Potency was 23.2 nM (active).

For `CC(=O)OCC(=O)[C@@]12OC(C)(C)O[C@@H]1C[C@H]1[C@@H]3C[C@H](F)C4=CC(=O)C=C[C@]4(C)[C@@]3(F)[C@@H](O)C[C@@]12C`, the Potency result was “inactive”.

As to `COc1cccc2c1C(=O)c1c(O)c3c(c(O)c1C2=O)C[C@@](O)(C(=O)CO)C[C@@H]3O[C@H]1C[C@H](N)[C@H](O)[C@H](C)O1`, the Potency was 1040 nM (active).

Turning to `OCCCNc1cc(-c2ccnc(Nc3cccc(Cl)c3)n2)ccn1`, the Potency is 116 nM (active).

In the case of `CC(C)C[C@H](NC(=O)[C@H](CCc1ccccc1)NC(=O)CN1CCOCC1)C(=O)N[C@@H](Cc1ccccc1)C(=O)N[C@@H](CC(C)C)C(=O)[C@@]1(C)CO1`, the Potency is 1840 nM (active).

Consider `CCS(=O)(=O)N1CCN(c2ccc(Nc3ncc(C(N)=O)c(NC4CC4)n3)cc2)CC1`, for which the Potency is 5830 nM (active).

For `Cc1nc(Nc2n[nH]c3c2CN(C(=O)N[C@H](CN(C)C)c2ccccc2)C3(C)C)c2sccc2n1`, the Potency was 1840 nM (active).

As to `Cc1ccc([N+](=O)[O-])cc1S(=O)(=O)N(C)/N=C/c1cnc2ccc(Br)cn12`, the Potency is 232 nM (active).

For `CC1=C(CO)C(=O)O[C@@H]([C@@H](C)[C@H]2CC[C@H]3[C@@H]4C[C@H]5O[C@]56[C@@H](O)C=CC(=O)[C@]6(C)[C@H]4CC[C@]23C)C1`, the Potency is 1300 nM (active).

Take `Cc1cc(O)c(-c2ccc([C@@H](C)CN(C)C)cc2)c2c1[nH]c(=O)c1sccc12`: the Potency is 51.9 nM (active).

Consider `CC(=O)c1ccc2c(c1)c1cc(C(C)=O)ccc1n2CCNC(C)C`, for which the Potency was 1840 nM (active).

On to `Cc1cc(Nc2cc(NC(=O)c3c(Cl)cccc3Cl)ccn2)nc(N)n1`, for which the Potency was 4630 nM (active).

With `N#CCC1(n2cc(-c3ncnc4[nH]ccc34)cn2)CN(C2CCN(C(=O)c3ccnc(C(F)(F)F)c3F)CC2)C1`, the Potency is 3680 nM (active).

Regarding `N#CC[C@H](C1CCCC1)n1cc(-c2ncnc3[nH]ccc23)cn1`, the Potency is 1640 nM (active).

As to `c1cc(Nc2cc(C3CC3)[nH]n2)nc(Nc2ccc3nc[nH]c3c2)n1`, the Potency was 654 nM (active).

As for `N#CCNC(=O)c1ccc(-c2ccnc(Nc3ccc(N4CCOCC4)cc3)n2)cc1`, the Potency was 23200 nM (active).

Regarding `O=C(Nc1nc2cccc(-c3ccc(CN4CCS(=O)(=O)CC4)cc3)n2n1)C1CC1`, the Potency was 18400 nM (active).

For `COc1cccc2c1C(=O)c1c(O)c3c(c(O)c1C2=O)C[C@@](O)(/C(CO)=N/NC(=O)CCCCCN1C(=O)C=CC1=O)C[C@@H]3O[C@H]1C[C@H](N)[C@H](O)[C@H](C)O1`, the Potency is 4630 nM (active).

As to `OC1CCC(Oc2cccc3cnc(Nc4ccc5nc[nH]c5c4)nc23)CC1` (configuration not stated), the Potency was 654 nM (active).

For `CN1CCN(Cc2ccc(NC(=O)Nc3ccc(Oc4cc(NC(=O)C5CC5)ncn4)cc3)cc2C(F)(F)F)CC1`, the Potency is 146 nM (active).

As for `NC(=O)c1cnc2[nH]ccc2c1NC1C2CC3C[C@H]1CC(O)(C3)C2` (some centres not stated), the Potency is 1640 nM (active).

Consider `C=CCNC1=C2C[C@@H](C)C[C@H](OC)[C@H](O)[C@@H](C)/C=C(\C)[C@H](OC(N)=O)[C@@H](OC)/C=C\C=C(/C)C(=O)NC(=CC1=O)C2=O`, for which the Potency entry is “inactive”.

Take `Cc1ccc(NC(=O)NCc2ccc3c(c2)CN(C2CCC(=O)NC2=O)C3=O)cc1Cl` (configuration not stated): the Potency result is “inactive”.

In the case of `C[C@H]1C[C@@H]2[C@H]([C@@H](O)C[C@@]3(C)[C@H]2CC[C@]3(O)C(=O)CO)[C@@]2(C)C=CC(=O)C=C12`, the Potency entry is “inactive”.

For the compound `CN1CCN(c2cccc(Nc3nc4c(-c5ccc(S(C)(=O)=O)cc5)cccn4n3)c2)CC1`, the Potency was 8230 nM (active).

For `C[C@]12C=CC(=O)C=C1CC[C@@H]1[C@@H]2[C@@H](O)C[C@@]2(C)[C@H]1CC[C@]2(O)C(=O)CO`, the Potency result is “inactive”.
